According to ChEMBL document CHEMBL4513216, “Probing the Open Global Health Chemical Diversity Library for Multistage-Active Starting Points for Next-Generation Antimalarials” (ACS Infect Dis, 2020):
Hit rate of the full screen: of about 69,000 compounds, about 8,600 (12%) showed an effect of 50% or more. Shown is part of a subset that was picked to be rich in strong results.

tested on: Plasmodium berghei; assay: Screen against P. berghei liver stage (PbLuc), transformed with Luciferase, at 10uM; format: functional, HepG2; conditions: tested at 10 uM

Structure (SMILES) | INHIBITION
CC(=O)NCC1CCC2(CCN(c3ncnc4oc(C)nc34)CC2)O1 (centres undefined) | 34.9%
COCC1CC2(CCN(Cc3nc(C)cs3)CC2)CO1 (centres undefined) | 14.9%
COc1ccccc1N1CCC(CNCc2cccc(C#N)c2)C1 (centres undefined) | 53.3%
Cc1cnn(CC2CN(CC(=O)N(C)Cc3ccccc3)CCO2)c1 (centres undefined) | 13.3%
COc1ccc(NC(=O)CSc2ccc3nncn3n2)c(OC)c1 | 27%
CC(=O)N1CCN(CCCOc2ccccc2F)CC(C(N)=O)C1 (centres undefined) | 46%
O=C(CNC(=O)c1ccccc1Cl)Nc1nccs1 | -9.72%
COCCNC(=O)c1ccc(C)c(-n2cccc2)c1 | -15%
O=C(Nc1nc2c(s1)CN(S(=O)(=O)C1CC1)CC2)C1CC1 | 37.9%
O=S(=O)(c1ccccc1)N1CCCC(c2nccs2)C1 (centres undefined) | 31.6%
CCOCC(O)CN1CCN(C(=O)Cc2cccc(C)c2)CC1 (centres undefined) | -52.95%
CO[C@@H]1CCN(S(=O)(=O)c2cn(C)cn2)[C@H]1Cc1ccncc1 | 39.4%
Cc1ccc(CNS(=O)(=O)C=c2[nH]c(=O)n3cccc3c2=O)cc1 | 0%
CCN(c1ccsc1C(=O)N1CCC(C)CC1)S(=O)(=O)c1ccccc1 | -8%
CNC(=O)[C@@H]1CN(C(=O)C2CCC2)C[C@H]1c1ccnc(N2CCCC2)n1 | -33.3%
O=S(=O)(c1ccc(F)c(F)c1)n1cc(Cl)cn1 | 42.1%
CN1CCN(C2CCN(CC(O)c3ccccc3F)CC2)C1=O (centres undefined) | 17.065%
O=C(CCC1CCCO1)NCCN1CCCCC1 (centres undefined) | 52.2%
CN(C)c1cc(CNCc2cccc3c2OCCO3)ccn1 | 52.1%
c1cnc(N2CCC3(CC2)CC(NCC2CC2)c2ccccc23)nc1 (centres undefined) | 88.1%
CC(=O)c1ccc(C(=O)N2C[C@H]3CC[C@@H](C2)N(Cc2ccccc2)C3)s1 | -52.1%
NC(=O)COc1ccc(CN2CC[C@@]3(O)CCCC[C@H]3C2)cc1Cl | 16.8%
N#Cc1cccc(CN2Cc3nccn3CC(COCC3CC3)C2)c1 (centres undefined) | -102%
Cc1ccc(C(=O)N(Cc2ccc(F)cc2)C2CC2)c(=O)[nH]1 | -37.8%
c1cnc(N2CCCC3(CCN(Cc4ccsc4)C3)C2)nc1 (centres undefined) | 53.2%

Structure (SMILES) | INHIBITION
Cc1cnn(CC(=O)N2CCCN(Cc3cnn(C(C)C)c3)CC2)c1 | 33.7%
COCCc1noc(CN2CC(n3nc(C)cc3C)C2)n1 | -57.4%
CCc1nnc(C(C)N2CCC(NC(=O)C3CCCCC3)CC2)o1 (centres undefined) | 11.3%
Cc1ncsc1CN1C[C@@H](O)[C@](O)(CNC(=O)c2ccccn2)C1 | 18.9%
Cc1ccc(C(=O)N2C[C@@H]3OCCN(CCN4CCCC4)[C@@H]3C2)cn1 | 19.9%
COC(=O)c1ccc(-c2cc(C(F)(F)F)cc(N(C)C)n2)cc1 | 23.6%
O=C(NC1CC1)N1CCCC2(CCCCN2)C1 (centres undefined) | 13.7%
Cc1cccc(N(CC(=O)N2CCCCC2)C(=O)C2CCCO2)c1 (centres undefined) | -84.1%
CN(C)c1cc(CNC(=O)Nc2nnc(C3CC3)s2)ccn1 | -27.8%
Cc1c(CCC(=O)Nc2ccc(Br)cn2)cnn1C | 15.2%
Cc1nc(CNCC2CN(C)CCO2)cs1 (centres undefined) | 51.6%
Cc1c(NC(C)C(C)C)cccc1C(=O)NCc1ccnn1C (centres undefined) | 62.7%
Fc1ccc2c(C3=CCN(Cc4nnc(C5CCC5)o4)CC3)c[nH]c2c1 | 34.6%
COCCN1CCN(Cc2noc(C3CC3)n2)CC1C (centres undefined) | 20.1%
COc1cccnc1NC(=O)c1ccc(COCC(F)(F)F)cc1 | 62.4%
CCn1ccnc1CN(C)C(=O)Cn1ccc2ccccc2c1=O | 3.04%
CCCN1CCN(C(=O)CCn2cccc2)CC1 | 16.8%
Cc1cnn(C2CN(CC(=O)NCCc3ccsc3)C2)c1 | 22.3%
CC1CN(Cc2nnsc2Cl)CCN1c1nccs1 (centres undefined) | 20.2%
COCCN1CC(=O)N2CC[C@@H](O)C[C@H]2C1=O | 10.615%
N[C@H]1CN(CCCOc2ccccc2)C[C@@H]1C1CC1 | 53.8%
CCOc1ncccc1Cn1cc2[nH]cccc-2c1=O | 18%
CNc1nc(CNC(=O)Nc2cccc(OC)c2)cs1 | 23.5%
CCC(CO)NCc1ccc(-c2ccccc2)o1 (centres undefined) | 50.8%
